Activity calls are given as the source filed them. Unless noted, the rule behind the calls is not given here.
Key:
[1] = system: Wnt5a (protein binding on small-molecule microarray); assay: small molecules binding Wnt5a protein – biophysical, small-molecule microarray, 635/667 nm fluorescence, primary screen (AID 1142); settings: 635 nm fluorescence, higher = more signal;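 note: fluorescence read at 667 nm with signal to noise per printed feature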
[2] = ATP-based viability of Huh7 replicon cells – cell-based, CellTiter-Glo luminescence, basal, 48 h, cytotoxicity control for HCV replication inhibitor project, primary screen (AID 1143); settings: higher = more signal, called active from +8 up or from −8 down;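 note: Huh7 hepatoma cells carrying a hepatitis C replication reporter with no stimulus; test concentration not given here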
[3] = Pseudomonas biofilm growth suppression – PAO1 strain, BacTiter-Glo luminescence, LB-PBS, primary screen (AID 1144); settings: P. aeruginosa PAO1 biofilm, 12 h, higher = more signal
[4] = basal CRE-LacZ reporter activity in PC12 – cell-based, unstimulated, primary screen (AID 1145); settings: no forskolin, luminescence, 4.5 h, higher = more signal, called active from +8 up or from −8 down
[5] = forskolin-driven CRE-LacZ activity in PC12 – cell-based, CRE-LacZ reporter, forskolin-stimulated, primary screen (AID 1146); settings: luminescence, 4.5 h, higher = more signal, called active from +8 up or from −8 down;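 note: PC12 cells with 6xCRE LacZ reporter stimulated by forskolin 10 µM; beta-galactosidase reporter signal reflecting CREB driven transcription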
[6] = target: Streptavidin (Streptomyces avidinii) (UniProt P22629); assay: compounds binding control protein streptavidin – biophysical, small-molecule microarray, 635/667 nm fluorescence, artefact control for SMM compound annotation, primary screen (AID 1147); settings: higher = more signal;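 note: signal reflects streptavidin binding to arrayed compounds as a control protein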
[7] = probe aInhba binding on compound microarray – biochemical, small-molecule microarray, 635/667 nm fluorescence, primary screen (AID 1148); settings: higher = more signal;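 note: score merges 667nm spot fluorescence with signal-to-noise for antibody binding to printed compounds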
Torsin-1A (Homo sapiens) [8] = target: Torsin-1A (Homo sapiens) (UniProt O14656); assay: TOR1A wild-type binding on microarray – cell lysate, small-molecule microarray, lysate, 635/667 nm, primary screen (AID 1149); settings: COS7 hTOR1A-WT lysate, 635 nm fluorescence, higher = more signal
Torsin-1A (Homo sapiens) [9] = target: Torsin-1A (Homo sapiens) (UniProt O14656); assay: torsin A mutant lysate binding on microarrays – cell lysate, small-molecule microarray, COS7 lysate, 635/667 nm fluorescence, primary screen (AID 1150); settings: COS7 hTOR1A mutant lysate, 635 nm fluorescence, higher = more signal;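 note: score pools 667 nm emission and signal to noise measuring lysate protein binding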
[10] = system: Sonic hedgehog protein (Shh); assay: Sonic hedgehog microarray binding compounds – biochemical, small-molecule microarray, 635/667 nm fluorescence, primary screen (AID 1151); settings: 635 nm fluorescence, higher = more signal;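 note: Shh protein binding to compounds spotted on small-molecule microarray slides; score combines spot fluorescence intensity with signal-to-noise across triplicate slides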
[11] = optical density shifts of acrAB sulA E. coli – strain DRC41, OD650, 48 h, E. coli filamentation inducer project, primary screen (AID 1152); settings: higher = more signal, called active from +8 up or from −8 down;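 note: E. coli MC1000 strain DRC41 lacking acrAB efflux pump and sulA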
[12] = probe aLefty1 binding on compound microarray – biochemical, small-molecule microarray, 635/667 nm fluorescence, primary screen (AID 1153); settings: higher = more signal;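 note: score merges spot fluorescence with signal-to-noise ratio from the scanned slide images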
[13] = plasmodial surface anion channel blockers, osmotic lysis – cell-based, P. falciparum Indochina, OD700, 1 h, primary screen (AID 1154); settings: P. falciparum Indochina infected RBC osmotic lysis, higher = more signal, called active from +8 up or from −8 down
[14] = plasmodial surface anion channel blockers, osmotic lysis – cell-based, P. falciparum Indochina, OD700, 2 h, primary screen (AID 1155);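 note: lysis reports solute entry through the parasite surface anion channel PSAC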; settings: P. falciparum Indochina infected erythrocytes, higher = more signal, called active from +8 up or from −8 down
[15] = changes in parasitized red cell lysis, either direction – P. falciparum Indochina, OD700, 3 h, PSAC antagonist project, primary screen (AID 1156); settings: P. falciparum-infected erythrocytes, osmotic lysis, higher = more signal, called active from +8 up or from −8 down
[16] = plasmodial surface anion channel blockers, osmotic lysis – cell-based, P. falciparum Indochina, OD700, 18 h, primary screen (AID 1157); settings: P. falciparum Indochina infected erythrocytes, osmotic lysis OD700, 18 h; higher = more signal, called active from +8 up or from −8 down
[17] = S6 kinase pathway phospho-S6 level changes – cell-based, A549, cytoblot, luminescence, serum-stimulated, primary screen (AID 1158); settings: 5 h, higher = more signal;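 note: serum-stimulated A549 lung adenocarcinoma cells; signal is phosphorylated S6 detected by cytoblot immunostaining with HRP secondary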
[18] = target: NADPH oxidase 2 (Homo sapiens) (UniProt P04839); assay: compounds shifting NOX2 Amplex Red fluorescence – cell-based, HEK293-NOX2, PMA-stimulated, NOX inhibitor project, primary screen (AID 1159); settings: 45 min, higher = more signal, called active from +8 up or from −8 down; note: test concentration not given here
[19] = target: NADPH oxidase 4 (Homo sapiens) (UniProt Q9NPH5); assay: compounds shifting NOX4 Amplex Red fluorescence – cell-based, HEK293-NOX4, tetracycline-induced, NOX inhibitor project, primary screen (AID 1160); settings: HEK293-NOX4, Amplex Red H2O2 fluorescence, 45 min; higher = more signal, called active from +8 up or from −8 down
[20] = target: NADPH oxidase 5 (Homo sapiens) (UniProt Q96PH1); assay: compounds shifting NOX5 Amplex Red fluorescence – cell-based, HEK293-NOX5, NOX inhibitor project, primary screen (AID 1161); settings: HEK293-NOX5, ionomycin, 45 min, higher = more signal
NADPH oxidase 5 (Homo sapiens), sequence (Q96PH1 whole entry, looked up): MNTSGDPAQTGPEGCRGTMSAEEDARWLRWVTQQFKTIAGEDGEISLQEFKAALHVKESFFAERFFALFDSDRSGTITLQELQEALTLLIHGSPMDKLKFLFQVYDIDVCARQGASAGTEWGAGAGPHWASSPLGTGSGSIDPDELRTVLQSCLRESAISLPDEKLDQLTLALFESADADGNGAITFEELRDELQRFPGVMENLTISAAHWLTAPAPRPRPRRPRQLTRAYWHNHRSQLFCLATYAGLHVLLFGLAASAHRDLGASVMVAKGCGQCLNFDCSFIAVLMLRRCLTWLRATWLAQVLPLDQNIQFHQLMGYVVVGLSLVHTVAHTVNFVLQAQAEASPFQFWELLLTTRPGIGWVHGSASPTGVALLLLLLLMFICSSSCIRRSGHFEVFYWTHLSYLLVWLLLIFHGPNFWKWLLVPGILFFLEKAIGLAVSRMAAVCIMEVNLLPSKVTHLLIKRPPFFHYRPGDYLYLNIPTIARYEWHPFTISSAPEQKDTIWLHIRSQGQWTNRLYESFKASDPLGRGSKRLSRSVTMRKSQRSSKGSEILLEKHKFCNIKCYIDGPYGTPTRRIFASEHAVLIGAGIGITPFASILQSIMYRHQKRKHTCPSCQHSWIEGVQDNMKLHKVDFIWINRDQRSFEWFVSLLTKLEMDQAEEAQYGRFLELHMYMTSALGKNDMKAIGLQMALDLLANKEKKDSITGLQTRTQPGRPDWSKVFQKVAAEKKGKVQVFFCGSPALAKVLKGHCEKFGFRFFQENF

Streptavidin (Streptomyces avidinii), sequence (P22629 whole entry, looked up): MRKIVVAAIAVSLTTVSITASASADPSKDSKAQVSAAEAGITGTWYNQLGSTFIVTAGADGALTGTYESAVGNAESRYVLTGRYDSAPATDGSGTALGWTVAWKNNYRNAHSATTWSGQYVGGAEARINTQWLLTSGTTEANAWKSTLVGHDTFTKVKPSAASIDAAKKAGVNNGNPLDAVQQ
Torsin-1A (Homo sapiens), sequence (O14656 whole entry, looked up): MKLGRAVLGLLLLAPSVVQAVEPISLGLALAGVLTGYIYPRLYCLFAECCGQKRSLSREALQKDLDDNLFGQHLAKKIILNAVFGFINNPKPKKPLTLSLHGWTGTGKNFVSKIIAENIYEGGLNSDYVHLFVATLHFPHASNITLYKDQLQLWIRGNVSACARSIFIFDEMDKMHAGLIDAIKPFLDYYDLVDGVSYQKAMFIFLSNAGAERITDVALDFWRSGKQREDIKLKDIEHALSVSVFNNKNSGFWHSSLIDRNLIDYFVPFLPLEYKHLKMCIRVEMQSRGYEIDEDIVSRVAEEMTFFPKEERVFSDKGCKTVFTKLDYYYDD
NADPH oxidase 2 (Homo sapiens), sequence (P04839 whole entry, looked up): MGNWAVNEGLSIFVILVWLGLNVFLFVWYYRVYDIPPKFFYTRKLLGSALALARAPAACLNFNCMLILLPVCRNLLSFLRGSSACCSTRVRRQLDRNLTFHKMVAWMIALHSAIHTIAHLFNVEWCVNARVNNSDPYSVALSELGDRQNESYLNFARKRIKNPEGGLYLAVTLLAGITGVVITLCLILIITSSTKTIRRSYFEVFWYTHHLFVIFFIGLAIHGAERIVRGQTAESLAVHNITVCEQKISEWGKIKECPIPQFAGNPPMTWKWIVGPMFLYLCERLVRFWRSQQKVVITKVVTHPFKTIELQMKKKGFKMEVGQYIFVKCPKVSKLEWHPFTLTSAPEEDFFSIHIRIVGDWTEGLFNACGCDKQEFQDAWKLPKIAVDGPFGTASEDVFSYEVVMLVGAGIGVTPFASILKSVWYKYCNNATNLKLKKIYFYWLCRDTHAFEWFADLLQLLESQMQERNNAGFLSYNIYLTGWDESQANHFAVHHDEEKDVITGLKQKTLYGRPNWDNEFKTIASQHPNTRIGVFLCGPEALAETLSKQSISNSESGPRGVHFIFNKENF
NADPH oxidase 4 (Homo sapiens), sequence (Q9NPH5 whole entry, looked up): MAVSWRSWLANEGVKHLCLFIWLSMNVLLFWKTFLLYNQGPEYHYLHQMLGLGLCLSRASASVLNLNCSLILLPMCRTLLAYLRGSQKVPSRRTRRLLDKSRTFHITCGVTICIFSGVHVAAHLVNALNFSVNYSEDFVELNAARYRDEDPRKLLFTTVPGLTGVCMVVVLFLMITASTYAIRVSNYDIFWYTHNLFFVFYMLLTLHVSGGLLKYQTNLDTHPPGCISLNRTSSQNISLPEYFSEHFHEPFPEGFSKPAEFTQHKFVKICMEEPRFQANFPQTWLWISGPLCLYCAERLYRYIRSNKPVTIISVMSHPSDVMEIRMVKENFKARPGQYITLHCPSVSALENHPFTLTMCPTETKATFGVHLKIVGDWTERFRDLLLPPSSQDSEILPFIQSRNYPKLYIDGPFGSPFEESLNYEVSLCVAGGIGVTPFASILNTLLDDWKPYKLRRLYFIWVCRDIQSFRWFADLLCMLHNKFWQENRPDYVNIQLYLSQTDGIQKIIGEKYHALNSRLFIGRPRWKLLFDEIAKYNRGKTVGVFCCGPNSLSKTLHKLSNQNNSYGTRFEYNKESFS

Row | SMILES | composite z-score [1] | z-score [2] | z-score [3] | z-score [4] | z-score [5] | composite z-score [6] | composite z-score [7] | composite z-score (Torsin-1A (Homo sapiens) [8]) | composite z-score (Torsin-1A (Homo sapiens) [9]) | composite z-score [10] | z-score [11] | composite z-score [12] | z-score [13] | z-score [14] | z-score [15] | z-score [16] | z-score [17] | z-score [18] | z-score [19] | z-score [20]
1 | [N-]=[N+]=NCc1ccccc1[C@H]1OC(c2ccc(OCCCO)cc2)=N[C@@]1(CCS(=O)(=O)c1ccccc1)C(N)=O | 0.524 | -0.0602 (inactive) | 0.456 (inactive) | -0.678 (inactive) | 0.237 (inactive) | 1.8 | 0.182 | 1.87 | 1.76 | -0.384 | -0.56 (inactive) | 0.345 | 24.1 (active) | 6.95 (inactive) | 1.56 (inactive) | 0.764 (inactive) | 0.273 | 1.39 (inactive) | 2.23 (inactive) | 1.78
2 | CN(C)CCCNC(=O)[C@@]1(C)c2ccccc2C(=O)N(Cc2cc(C(F)(F)F)cc(C(F)(F)F)c2)[C@H]1c1ccc(CO)cc1 | -0.284 | -4.27 (inactive) | -0.391 (inactive) | 0.234 (inactive) | -0.227 (inactive) | -0.95 | 0.0275 | -0.639 | -0.774 | -0.584 | -1.2 (inactive) | -0.147 | 2.37 (inactive) | -0.0111 (inactive) | 2.17 (inactive) | 0.327 (inactive) | 0.16 | 0.0342 (inactive) | -1.35 (inactive) | -2.64
3 | CC(C)C(CO)N1C(=O)[C@]2(C)C3C(=O)OCCC/C=C\[C@H]3OC23C=CCN(c2ccc(Cl)cc2)C(=O)[C@@H]13 (stereo not given in full) | -0.269 | -0.199 (inactive) | 1.25 (inactive) | -0.358 (inactive) | 1.11 (inactive) | -0.476 | -0.128 | -1.47 | -0.856 | 0.279 | -0.785 (inactive) | -0.0929 | 1.12 (inactive) | 0.31 (inactive) | 0.787 (inactive) | 0.673 (inactive) | -0.197 | 1.47 (inactive) | 1.04 (inactive) | 1.69
4 | Cc1ccc(C(C)CC(O)C2C=CC3C(=O)N(c4ccccc4)C(=O)C3N2Nc2ccc(C(C)C)cc2)o1 (stereo not given) | 0.301 | 0.183 (inactive) | -0.203 (inactive) | 0.246 (inactive) | 0.0702 (inactive) | 1.33 | 0.343 | 0.216 | 0.715 | 0.154 | -1.84 (inactive) | 0.629 | 1.45 (inactive) | 0.871 (inactive) | 0.948 (inactive) | 0.631 (inactive) | -1.31 | -0.831 (inactive) | -2.34 (inactive) | -3.53
5 | COC(=O)[C@@]1(Cc2ccc(OC)cc2)[C@H]2c3cc(C(=O)N(C)C)n(CCc4c[nH]c5ccc(O)cc45)c3C[C@H]2CN1C(=O)c1ccccc1 | 0.292 | -2.69 (inactive) | 0.255 (inactive) | 0.383 (inactive) | -0.292 (inactive) | 1.65 | 0.765 | 0.0612 | 0.263 | -0.428 | -1.58 (inactive) | 0.825 | 4.25 (inactive) | 1.25 (inactive) | 0.396 (inactive) | 1.23 (inactive) | 0.092 | 0.689 (inactive) | 0.0624 (inactive) | 1.14
6 | CCOC(=O)C[C@H]1[C@H](OC(=O)c2ccccc2-c2ccccc2)[C@@H](NC(=O)c2ccc3ccccc3n2)c2cc(OCCCO)ccc2N1C(=O)c1ccc2ccccc2n1 | 0.191 | -0.688 (inactive) | -1.37 (inactive) | 1.22 (inactive) | 0.305 (inactive) | 1.07 | -0.117 | -0.137 | -0.184 | 0.389 | 1.17 (inactive) | -0.0747 | 3.67 (inactive) | -0.774 (inactive) | -1.88 (inactive) | -2.15 (inactive) | 0.112 | 1.18 (inactive) | 1.07 (inactive) | 2.5
7 | C=C(C(=O)CC[C@H](OC(=O)c1cccnc1)c1cccc(OCCO)c1)C(C)C | -0.13 | -1.04 (inactive) | -0.285 (inactive) | 17.7 (active) | -0.464 (inactive) | 0.0502 | -0.0719 | 1.17 | -0.206 | 0.389 | 0.184 (inactive) | 0.0327 | 14.4 (active) | 2.83 (inactive) | 1.76 (inactive) | 1.04 (inactive) | -0.0915 | 0.657 (inactive) | -0.0784 (inactive) | -2.05
8 | COc1ccc(C#Cc2ccc3c(c2)[C@]2(C(=O)N3)[C@H](C(=O)N3CCc4cc(OC)c(OC)cc4C3)[C@H]3C(=O)O[C@H](c4ccccc4)[C@H](c4ccccc4)N3[C@@H]2c2ccc(O)cc2)cc1 | 0.219 | -0.59 (inactive) | -1.01 (inactive) | -0.141 (inactive) | -1.02 (inactive) | 1.04 | -0.121 | 1.03 | 0.199 | 0.466 | -0.658 (inactive) | 0.0839 | 0.488 (inactive) | 0.216 (inactive) | -0.103 (inactive) | 0.296 (inactive) | -0.203 | 1.32 (inactive) | 0.574 (inactive) | -0.523

— PubChem BioAssay
